Most compounds without a hit are left out; they make up all but 2.5% or so of the library.
MEKK2 mut-MEK5: signal of MEK5 binding to mutant human MEKK2 PB1 domain. actives 0.35% (n = 290,000). percent response, % at 10 µM. AID 1530. bead flow cytometry, Alexa488-MEK5 binding to MEKK2 mutant; in the data active means percent response above about 24%, passing the limit was not always enough
MEKK2 WT-MEK5: raises or lowers MEK5 binding to wildtype human MEKK2 PB1 domain | Q9Y2U5 | bead flow cytometry, Alexa488-MEK5 binding to MEKK2 WT; actives lie on both sides | binding response (% of control), % at 10 µM | actives 1.1% (n = 290,000) | AID 1531; in the data active means binding response below about 67% or above about 130%
MEKK3 PB1 HTS: modulators (inhibitors or enhancers) of MEK5 binding to human MEKK3 PB1 domain; binding response (% of control), % at 10 µM; Q99759; bead-based flow cytometry, Alexa488-MEK5 binding to MEKK3; actives lie on both sides; 0 = blocked by unlabeled MEK5, 100 = vehicle; actives 1.4% (n = 290,000);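 active means binding response more than 3 SD above or below the average of its plate-row segment, actives on both sides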;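 further: Alexa488 bead fluorescence after subtracting the streptavidin-only scavenger bead signal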
GRK2 aptamer HTS: blocks RNA aptamer binding to human GRK2 | P25098 | bead flow cytometry, FAM-aptamer displacement from GRK2 | inhibition of aptamer binding, % at 10 µM | actives 0.59% (n = 330,000);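 active means inhibition of aptamer binding above 40%, roughly 3 SD of noise, on plates passing a quality check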;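 further: median bead fluorescence of bound FAM aptamer so fluorescent compounds give negative values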
MEKK2wt confirm: raises or lowers MEK5 binding to wildtype human MEKK2, retest; shares compounds with MEKK3 PB1 HTS; bead flow cytometry, Alexa488-MEK5 binding to MEKK2 WT; actives lie on both sides; binding response (% of control), % at 10 µM; actives 2.4% (n = 5,900); in the data active means binding response below about 16% or above about 210%; inactive means in between
MEKK2mut-MEK5: signal of MEK5 binding to mutant human MEKK2, retest; shares compounds with MEKK3 PB1 HTS; bead flow cytometry, Alexa488-MEK5 binding to MEKK2 mutant; percent response, % at 10 µM; actives 2% (n = 5,900); in the data active means percent response mostly above about 71%, no sharp cut-off; inactive means mostly below about 38%;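 further: higher means compound restores mutant binding toward wildtype level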
MEKK3 confirm: MEKK3-MEK5 PB1 inhibition, single concentration confirmation. bead flow cytometry, Alexa488-MEK5 binding to MEKK3; stronger effect = lower value. binding response (% of control), % at 10 µM. actives 1.8% (n = 5,900). shares compounds with MEKK3 PB1 HTS;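 active means binding response below 72% of control, or above a set upper limit, though filed actives all read lower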;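 further: 100% = DMSO only wells and 0% = binding blocked by excess unlabeled MEK5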
The depositor's hits bear a star; · = not tested or not shown; [ ] = remark or other dose.

SMILES | MEKK2 mut-MEK5 | MEKK2 WT-MEK5 | MEKK3 PB1 HTS | GRK2 aptamer HTS | MEKK2wt confirm | MEKK2mut-MEK5 | MEKK3 confirm
CCCCCCN(C(=O)CCCCCN1C(=O)NC(c2ccc(-c3ccccc3)cc2)C(C(=O)OCc2ccccc2)=C1C)C(C)C(=O)NCCCC (stereo not drawn) | -6 | 92 | 100 | 0 | · | · | ·
Cc1cc(C)c2oc(C(=O)Nc3nnc(C(C)C)s3)cc(=O)c2c1 | 2 | 118 | 212* | 0 | 79 | -14 | 85
CSc1nc(C)c(C(=O)Nc2ccccc2)c(-c2ccco2)c1C#N | -16 | 16*[inhibitor] | 27*[inhibitor] | 3 | 98 | -1 | 102
O=C(/C=C/c1ccccc1Cl)Nc1ccc(-c2nnc3n2CCCCC3)cc1 | 1 | 102 | 137* | 0 | 103 | 5 | 107
O=C(Nc1nc2c(Cl)c(Cl)ccc2s1)C1CC1 | -5 | 94 | 99 | 2 | · | · | ·
CCOc1ccc(N(CC(=O)Nc2cccc(Cl)c2)S(=O)(=O)c2c(C)noc2C)cc1 | 10 | 155* | 107 | 0 | 98 | -2 | 101
O=C(c1cnn(-c2ccccc2)c1)c1ccc2ccccc2c1O | -2 | 98 | 107 | 0 | · | · | ·
COc1cccc(CN(C)C(=O)c2cccc(OCc3ccccc3)c2)c1 | 7 | 101 | 103 | 2 | · | · | ·
Cc1ccc(S(=O)(=O)CCC(=O)NC2CCCCC2)cc1 | · | · | · | 0 | · | · | ·
CCn1cc(C(=O)NCCCN2CCC(C)CC2)c(=O)c2cc(S(=O)(=O)N(C)C3CCCCC3)ccc21 | 1 | 104 | 98 | 0 | · | · | ·
CCN1CCN(Cc2ccc(NC(=O)c3ccc(C)c(NC(=O)C4=NN(c5ccccc5)C(=O)C4)c3)cc2C(F)(F)F)CC1 | 7 | 94 | 96 | 0 | · | · | ·
Cc1ccccc1S(=O)(=O)c1cc(C#N)c(=O)[nH]c1N | -13 | 74 | 69*[inhibitor] | 7 | 102 | -1 | 101
CCOC(=O)c1c(C)oc2cc(Cl)c(O)c(CN(C)C)c12 | 27 | 131 | 128* | 1 | 108 | 11 | 106
COc1ccc2[nH]c(C)cc(=O)c2c1 | 0 | 95 | 89 | 0 | · | · | ·
CCOC(=O)c1c(C)n(C)c2ccc(O)c(CN3CCC(C)CC3)c12 | -8 | 98 | 91 | 1 | · | · | ·
O=C(CSc1nc(-c2ccccc2)c(-c2ccccc2)[nH]1)NCC1CCCO1 (stereo not drawn) | -20 | 54*[inhibitor] | 93 | 4 | 98 | -8 | 95
Cc1[nH]n(-c2ccccc2)c(=S)c1C=NCCCN=Cc1c(C)[nH]n(-c2ccccc2)c1=S | -5 | 89 | 87 | 0 | · | · | ·
O=C(Cc1coc(-c2ccc(F)cc2)n1)Nc1ccccc1 | -46 | 2.0*[inhibitor] | 2.0*[inhibitor] | 0 | 110 | 2 | 107
CC(C)Cn1c(N)c(C(=O)NCCN2CCOCC2)c2nc3ccccc3nc21 | 6 | 105 | 104 | 3 | · | · | ·
Cc1ccc(C(=O)NNc2cc(=O)n(C)c(=O)n2C)cc1C | 0 | 105 | 142* | 1 | 102 | -8 | 102
CCCCn1c(N)c(N(CCOC)C(=O)c2ccc(N(C)S(=O)(=O)c3ccc(C)cc3)cc2)c(=O)[nH]c1=O | · | · | · | 2 | · | · | ·
O=C(Nc1cccc(CNCCc2c[nH]c3ccccc23)c1)c1ccccc1Cl | 32* | 150* | 110 | 0 | 133 | 11 | 103
O=C(O)C(c1ccccc1)N1C(=O)/C(=C\c2ccc(-c3ccc(Br)cc3)o2)SC1=S (stereo not drawn) | -14 | 65*[inhibitor] | 87 | · | 76 | -10 | 94
Cc1cc(NS(=O)(=O)c2ccc(NC(=O)CSc3nnc(-c4ccco4)n3C)cc2)nc(C)n1 | 1 | 111 | 141* | 0 | 110 | 11 | 107
CCn1c(-c2ccc(C(C)(C)C)cc2)n[nH]c1=S | -5 | 93 | 97 | 0 | · | · | ·
CC(C)(C)NC(=O)c1oc2ccccc2c1COc1ccccc1 | -1 | 102 | 69*[inhibitor] | 3 | 103 | -12 | 97

From PubChem BioAssay
